Screens from PubChem.
BAZ2B inh: inhibitors of human BAZ2B bromodomain. Q9UIF8. AlphaScreen BAZ2B-H3K14Ac peptide displacement. Potency, µM (titrated, usually from 114 µM), for the others: top-dose activity change, negative = inhibition, hits mostly inhibitors. 4.4% of 360,000 active; also: potency is read from the fitted curve at half-maximal effect; % is scaled to controls: 0 for no effect and ±100 for the full control effect; nearly all actives have a fitted effect of over 60% in size
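Complex of BAZ2B and biotin-H3K14Ac (50 nM apiece) forms over 30 min at RT, then faces library compounds up to 110 uM for another 30 min; AlphaScreen beads added, 20 min dark incubation, luminescence read.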
JMJD2A Tudor: blocks the human JMJD2A Tudor domain | O75164 | AlphaScreen JMJD2A-Tudor / H3K4me3 peptide binding | Potency, µM (titrated, usually from 114 µM), for inactives: at the highest dose activity change, negative = inhibition, hits mostly inhibitors | 4.4% of 390,000 active; also: potency is read from the fitted curve at half-maximal effect; % is scaled to controls: 0 for no effect and ±100 for the full control effect; nearly all actives have a fitted effect of over 50% in size
HP1b chromo inh: HP1-beta chromodomain-methylated histone interaction inhibition; AID 540317; AlphaScreen HP1-beta / biotin-H3K9me3 peptide binding; 0.56% of 390,000 active; Potency, µM (series often up to 114 µM), for the others: top-dose activity change, negative = inhibition, hits mostly inhibitors; P83916; also: potency is read from the fitted curve at half-maximal effect; nearly all actives have a fitted effect of over 70% in size
Target sequence (P83916 whole entry, looked up): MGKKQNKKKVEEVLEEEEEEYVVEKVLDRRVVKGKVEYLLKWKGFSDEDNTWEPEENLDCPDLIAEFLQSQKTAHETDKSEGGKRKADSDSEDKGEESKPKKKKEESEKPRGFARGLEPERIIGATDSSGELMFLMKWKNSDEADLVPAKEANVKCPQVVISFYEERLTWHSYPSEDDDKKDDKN
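AlphaScreen: HP1-beta (50 nM) preformed 30 min with biotin-H3(1-18)K9me3 peptide (50 nM) in PBS pH 7.4, 0.01% Tween-20. Compound added for 30 min at RT, then streptavidin donor/nickel chelate acceptor beads (10 ug/mL) for 30 min.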
G9a inh: blocks human histone lysine methyltransferase G9a; Q96KQ7; G9a H3K9 monomethylation, AlphaScreen, 2 h; Potency, µM (highest dose often 102 µM), for inactives: at the highest dose activity, negative = inhibition, most hits filed as inhibitors; 8.8% of 350,000 active; AID 504332; also: potency is read from the fitted curve at half-maximal effect; % is scaled to controls: 0 for no effect and ±100 for the full control effect; nearly all actives have a fitted effect of over 75% in size
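Readings reflect AlphaScreen signal from monomethyl-H3K9 antibody detection. HMT at 20 nM; substrate b-H3K9 500 nM; cofactor SAM 20 uM; 2 h RT reaction; compounds tested as titrations in qHTS with 15 min preincubation.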
PI5P4K alpha inh: PI5P4K alpha (human) kinase inhibition. P48426. PI5P4Kalpha enzyme, ADP-Glo luminescence, 60 min; stronger effect = lower value. max response, %. 1.2% of 330,000 active; active = max response of -50% or lower; inconclusive = between -30% and -50%; inactive = -30% or higher; also: value at the top dose of about 77 µM; % is scaled to controls: 0 for no effect and ±100 for the full control effect
Target sequence (P48426 whole entry, looked up): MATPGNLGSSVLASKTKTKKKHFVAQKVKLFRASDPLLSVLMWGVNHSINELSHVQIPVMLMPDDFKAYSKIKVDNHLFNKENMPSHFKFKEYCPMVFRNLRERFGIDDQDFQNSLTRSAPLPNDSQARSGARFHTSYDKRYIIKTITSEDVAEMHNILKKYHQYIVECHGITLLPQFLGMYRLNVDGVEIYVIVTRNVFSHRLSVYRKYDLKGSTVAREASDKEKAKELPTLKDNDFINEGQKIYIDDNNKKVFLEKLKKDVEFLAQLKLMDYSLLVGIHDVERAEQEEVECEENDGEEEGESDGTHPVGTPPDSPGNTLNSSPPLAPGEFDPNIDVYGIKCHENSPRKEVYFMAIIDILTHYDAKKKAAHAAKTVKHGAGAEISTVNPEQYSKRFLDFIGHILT
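Human PI5P4Kalpha with substrate in 0.038 M HEPES pH 7.4, 0.28 mM EGTA, 0.1% CHAPS, 5% DMSO; reaction started with 5 microM ATP (final), 60 min at room temperature. ADP formed read by ADP-Glo luminescence.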
L3MBTL1 inh: blocks human L3MBTL1 | Q9Y468 | AlphaScreen L3MBTL1–H3K9me1 peptide binding | Potency, µM (series often up to 57.1 µM), for the others: at the highest dose activity, negative = inhibition, usual class: inhibitors | 0.66% of 230,000 active | AID 485360; also: potency is read from the fitted curve at half-maximal effect; % is scaled to controls: 0 for no effect and ±100 for the full control effect; nearly all actives have a fitted effect of over 60% in size
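L3MBTL1 (50 nM) pre-complexed 30 min with biotinylated H3(1-15)K9me1 peptide (75 nM), then compounds added for 30 min at room temperature; AlphaScreen streptavidin donor/nickel chelate acceptor beads (10 ug/mL final) read after 30 min dark incubation.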
ME-1 growth: reduces ME-1 leukemia cell proliferation; Potency, µM (titrated, usually from 56.1 µM), for the others: at the highest dose activity change, negative = inhibition, usual class: inhibitors; AID 504370; 20% of 140 active; shares compounds with BAZ2B inh; ME-1 cell proliferation, ATP luminescence, 48 h
Starred values were filed as active, the others as inactive; ? = inconclusive; / = no result shown; ! = repeats disagree; [ ] = remark or other dose. Hits are enriched below; roughly 11% of the tested compounds scored in any of these assays. Unless noted, calls follow the shape of the dose curve; as a rule, active = well fitted curve in the direction sought with a large enough effect; inconclusive = small, poorly fitted or top-dose-only effect, or another doubt; inactive = no such curve, though single readings can be large; an effect the other way counts as inactive or inconclusive.

SMILES | BAZ2B inh | JMJD2A Tudor | HP1b chromo inh | G9a inh | PI5P4K alpha inh | L3MBTL1 inh | ME-1 growth
Cc1ccc(-n2c(CCC(=O)O)ccc2-c2cccs2)cc1C | ? | ? | -3% | ? | -16 | -17% | /
O=C(Nc1ccccc1C(F)(F)F)N1CCC2(CC1)Oc1ccccc1C(=O)N2Cc1ccccc1F | -1% | -7% | 14% | -2%[59 µM] | / | / | /
c1ccc(-c2n[nH]c(-c3ccccn3)n2)nc1 | 0.71µM* | 1µM* | 29% | ? | -10 | 2µM* | ?
Cc1cccc(NC(=O)c2cc3c(=O)n(Cc4ccco4)ccc3nc2C)c1 | -27% | -33% | -14% | -4%[59 µM] | / | / | /
COc1ccc(-c2cc3nc(C4CCN(C(=O)OC(C)(C)C)CC4)c(C(=O)Nc4cc(Cl)cc(Cl)c4)cn3n2)cc1 | -1% | -23% | 35% | -1%[59 µM] | / | / | /
N#CC(C#N)=Cc1ccc(OC(=O)c2ccccn2)cc1 | 8.9µM* | 7.9µM* | 33% | 2.5µM* | -4 | 25µM* | ?
C=C1c2cccc(O)c2C(O)=C2C(=O)[C@]3(O)C(O)=C(C(N)=O)C(=O)[C@@H](N(C)C)[C@@H]3[C@@H](O)[C@H]12 | 3.5µM* | 7.1µM* | -8% | -160%[59 µM] | -58* | 0.89µM* | -24%
c1ccc(-c2nnc(-c3ccccn3)nc2NC2CCCCC2)cc1 | 1.8µM* | 3.2µM* | 19% | -4% | 0 | / | 7.1µM*
COc1ccc(NC(=O)Cn2cc(S(=O)(=O)c3ccccc3)c(=O)c3cc(C)ccc32)cc1Cl | -10% | -20% | 18% | -2%[59 µM] | / | / | /
c1ccc(-c2ccccn2)nc1 | 79µM* | ? | 68% | 14µM*! | 2 | -3% | -13%
O=[N+]([O-])CC1(n2nc3ccccc3n2)CCCCC1 | -2% | 6% | 39% | 2%[2.33 µM] | -5 | 10% | /
Cc1cn2c(=O)cc(COC(=O)c3ccc(NC(=O)COc4ccc(C)c(C)c4)cc3)nc2s1 | -13% | 12% | 22% | 0%[12.7 µM] | / | / | /
O=C(O)C[C@@H]1C(=O)O[C@@H]2C(COC(=O)c3cc(O)c(O)c(O)c3)O[C@@H](OC(=O)c3cc(O)c(O)c(O)c3)[C@@H](OC(=O)c3cc(O)c(O)c4c3[C@H]1[C@H](O)C(=O)O4)[C@H]2OC(=O)c1cc(O)c(O)c(O)c1 (some centres undefined) | 0.71µM* | / | / | ? | / | / | ?
Cc1c(C(=O)NCCc2ccccc2)cccc1-n1cnc2cccnc21 | -6% | -13% | 7% | -8%[59 µM] | / | / | /
c1ccc(-c2nc3cc4ccccc4cc3[nH]2)nc1 | 5% | -21% | 51% | 30% | -19 | -10% | /
O=C(NCCc1ccccc1)c1cccc(Br)n1 | / | / | / | -2% | / | / | -13%
c1ccc(-c2ccc(-c3ccccn3)nn2)nc1 | 2µM* | / | / | ? | / | 3.5µM* | 18µM*
Cc1cccc(C)c1NC(=S)N(CCN(C)C)C(C)c1ccccn1 (centres undefined) | / | -21% | 9% | -15% | 0 | / | -11%[25.6 µM]
Cc1ccc(SCCc2cc[n+](CC(=O)c3ccccc3)cc2)cc1 | -6% | 2% | 16% | ? | -5 | 5% | /
COC(=O)c1ccccc1-c1ccc(C=O)o1 | 4% | -3% | 27% | -44% | -2 | 5% | /
CC(c1ccccn1)N(CCN(C)C)C(=S)Nc1cccc(F)c1 (centres undefined) | ? | -9% | 14% | -10%[12.7 µM] | / | / | -4%[25.6 µM]
NCC(=O)Nc1ccc(Cl)cc1C(=O)c1ccc[nH]1 | ? | -12% | 38% | 25µM* | 10 | ? | 4.9µM*
O=C(COc1ccccc1F)OCc1cc(=O)n2nc(C3CC3)sc2n1 | -22% | -20% | 3% | 17%[59 µM] | / | / | /
Cc1ccc(C)c(NC(=S)N(CCN(C)C)C(C)c2ccccn2)c1 (centres undefined) | / | -6% | 33% | -4% | -6 | / | -4%[25.6 µM]
COc1cc(OC)c(NC(=O)CN2CCCN(Cc3ccccc3C)S2(=O)=O)cc1Cl | -14% | -10% | 18% | 10%[59 µM] | / | / | /
CC(C)NNC(=O)c1ccncc1 | 0% | -15% | 41% | 11µM*! | -1 | 5% | 8%
